Compounds without any hit were thinned out: in the full panel of roughly 83,000, 20% have a hit.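 Compound tested at a single concentration for 48 hours in 96-well plates; a percent growth value below 10 was scored as active.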 Values without a mark were called inactive. Active and inactive are the calls of the source.
Experiments:
Test in all cases: NCI-60 one-dose screen, 48 h (100 = growth as untreated, 0 = no growth, -100 = all killed)
Details in all cases: 10 µM unless noted
DU-145 prostate = system: DU-145 prostate
K-562 leukemia = system: K-562 leukemia
MALME-3M melanoma = system: MALME-3M melanoma
MDA-MB-231 breast = system: MDA-MB-231 breast
RXF 393 renal = system: RXF 393 renal
SF-268 CNS = system: SF-268 CNS
SF-295 CNS = system: SF-295 CNS
SF-539 CNS = system: SF-539 CNS
UACC-257 melanoma = system: UACC-257 melanoma
M14 melanoma = system: M14 melanoma
HCT-15 colon = system: HCT-15 colon
HT29 colon = system: HT29 colon
SNB-75 CNS = system: SNB-75 CNS
SNB-19 CNS = system: SNB-19 CNS
U251 CNS = system: U251 CNS
PC-3 prostate = system: PC-3 prostate
SK-MEL-5 melanoma = system: SK-MEL-5 melanoma
UACC-62 melanoma = system: UACC-62 melanoma
LOX IMVI melanoma = system: LOX IMVI melanoma
SK-MEL-28 melanoma = system: SK-MEL-28 melanoma

Row | Structure (SMILES) | growth (DU-145 prostate) | growth (K-562 leukemia) | growth (MALME-3M melanoma) | growth (MDA-MB-231 breast) | growth (RXF 393 renal) | growth (SF-268 CNS) | growth (SF-295 CNS) | growth (SF-539 CNS) | growth (UACC-257 melanoma) | growth (M14 melanoma) | growth (HCT-15 colon) | growth (HT29 colon) | growth (SNB-75 CNS) | growth (SNB-19 CNS) | growth (U251 CNS) | growth (PC-3 prostate) | growth (SK-MEL-5 melanoma) | growth (UACC-62 melanoma) | growth (LOX IMVI melanoma) | growth (SK-MEL-28 melanoma)
1 | CSc1nc(N)nc2c1ncn2C | 108% | 95% | 104% | 109% | 116% | 98.7% | 108% | 98.9% | 104% | 102% | 102% | 87.1% | 96.4% | 110% | 95.4% | 72.5% | 100% | 102% | 92.6% | 109%
2 | CCC1S/C(=N\N=C(/C)c2ccco2)N(c2ccccc2)C1=O (stereo not given) | 123% | 120% | 79.6% | 118% | 103% | 100% | 123% | 107% | 109% | 138% | 118% | 86.8% | 103% | 104% | 104% | 76.6% | 146% | 92% | 99.5% | 108%
3 | O=C(NCCNc1nccc(-c2c(-c3cccc(O)c3)nc3sccn23)n1)c1cccc(C(F)(F)F)c1 | 91.4% | 56.2% | 0.753% (active) | 76.2% | 79.9% | 86.7% | 69.6% | 100% | 14.4% | 17.5% | 87.8% | 81.1% | 73.8% | 116% | 84.8% | 67.3% | 52.6% | 3.21% (active) | 53.4% | 38.5%
4 | CN1CCN(Cn2nc(-c3cc(Cl)cc(Cl)c3Cl)n(/N=C/c3ccc(Cl)cc3)c2=S)CC1 | 102% | 73.9% | 101% | 83.8% | 89.6% | 117% | 102% | 108% | 93.6% | 96% | 93.5% | 117% | 107% | 96.6% | 93.1% | 82.4% | 92.3% | 90% | 90.4% | 111%
5 | CNCCCOc1c(Br)cc(CCNC(=O)/C(Cc2ccc(OC)c(Br)c2)=N/O)cc1Br | 61.2% | -21.6% (active) | 1.79% (active) | 26.8% | 45.3% | 53% | 19.8% | 32.1% | 4.02% (active) | -55.9% (active) | 22.9% | 5.72% (active) | 50.6% | 50.3% | 27.5% | 34.5% | 38.9% | 9.73% (active) | -35.4% (active) | -21.7% (active)
6 | COc1ccc(/C=C/C(=O)c2ccc(Oc3ncnc4ccccc34)cc2)cc1OC | 61.9% | 9.19% (active) | 77.5% | 81.6% | 88.1% | 74.8% | 85.7% | 73.5% | 93.8% | 64.3% | 24.3% | 27.4% | 74.8% | 64.9% | 50.9% | – | 72.5% | 76.9% | 13.8% | 104%
7 | O=c1[nH]ccc2nc(N3CCC(O)CC3)nc(Nc3cccc(C(F)(F)F)c3)c12 | 72% | 44.7% | 64.5% | 88.3% | 54.4% | 67.1% | 96.8% | 80.4% | 16.3% | 39.1% | 49.9% | 71.6% | 87.1% | 98.9% | 55.2% | 30.6% | -55.9% (active) | – | 56.2% | 76.1%
8 | Nc1nc(Cl)cc(NCc2ccc(CNc3cc(Cl)nc(N)n3)cc2)n1 | 96.4% | 47.8% | 182% | 83.1% | 90.9% | 98.2% | 105% | 87.3% | 96% | 133% | 100% | 110% | 78.3% | 100% | 98.6% | – | 58.4% | 98.3% | 79.5% | 120%
9 | COC(=O)c1ccc(NC(N)=NCC(C)(C)COc2ccc(C(F)(F)F)cc2)nc1 | 68.8% | -31.8% (active) | 82.4% | 48.8% | 70.7% | 66.8% | 57.1% | 82.6% | 62.4% | 55.6% | 18.1% | 9.44% (active) | 86.8% | 68.8% | 40.1% | 50.9% | 23.2% | – | 16.5% | 90.1%
10 | COc1ccc2c(c1)OC(N(C(C)=O)C(C)=O)=C(C#N)C2c1ccc(F)cc1 (stereo not given) | 37.9% | 10.2% | 62.5% | 53.1% | -2.33% (active) | 54.1% | 18.3% | 13.9% | 63% | 20.5% | 24.9% | 8.69% (active) | 8.71% (active) | 28.6% | 30.8% | 21.9% | 18.9% | – | 47.7% | 64.4%
11 | CC1OC(n2c3ccccc3c3c4c(c5c6ccccc6[nH]c5c32)C(=O)N(CCN[C@@H]2CCC[C@H]2N)C4=O)CC(O)C1O (stereo not given in full) | 31.8% | 1.43% (active) | 24.9% | 16.4% | 33.7% | 30.6% | 8.14% (active) | 17.8% | 29.8% | 18.7% | 70.2% | 0.0923% (active) | 12.5% | 14.8% | 7.39% (active) | – | -48.6% (active) | 17.9% | 0.411% (active) | –
12 | CN(C)CCS(=O)(=O)Nc1cc(-c2ccc3ncnc(Nc4ccc(F)c(Cl)c4)c3c2)cnc1Cl | -3.31% (active) | 9.31% (active) | -23.2% (active) | -26.8% (active) | -47.2% (active) | -20.9% (active) | 10.1% | -22.2% (active) | -0.224% (active) | 4.73% (active) | -2.7% (active) | 2.45% (active) | 9.33% (active) | 41.6% | -40.6% (active) | – | -71.9% (active) | -2.94% (active) | -58.5% (active) | -31.6% (active)
13 | Oc1ccccc1/C=N/c1ccccn1 | 129% | 109% | 115% | 106% | 107% | 110% | 121% | 100% | 91.4% | 100% | 104% | 114% | 98% | 88% | 99% | – | 97% | 106% | 94.4% | 117%
14 | CN1CCN(C(=O)/C=C/c2ccc([N+](=O)[O-])o2)CC1 | 92.6% | 86.6% | 22.6% | 87.8% | -14.9% (active) | 87.6% | 134% | 107% | 1.85% (active) | 92.4% | 63.8% | 81.8% | 95.2% | 98% | 90% | 95.7% | 90.1% | – | 66.7% | 35.8%
